Screening results from PubChem.
Efflux pump inh = inhibitors of Candida efflux pumps in yeast, primary screen, S. cerevisiae, Nile Red, multiplex | hit rate 0.44% among 330,000 | inhibition, % at 10 µM | S. cerevisiae Candida pump triplex;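 active = plate passing quality check with inhibition over a set limit, or well fluorescence over plate mean plus 4 SD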;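 also: Nile Red retained in pooled yeast measured as flow cytometry median fluorescence; 0% = buffer negative control and 100% = Enniatin B positive control; higher means more Nile Red kept so more efflux inhibition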
ATG4B inhibitor = ATG4B protease inhibitors, primary screen, biochemical, fluorescence, uHTS; hit rate 0.51% among 340,000; Cysteine protease ATG4B (Homo sapiens), Q9Y4P1; inhibition, % at 8.33 µM; ATG4B cleavage of LC3-PLA2, NBD-HPC fluorescence, 1 h; in the data active = inhibition above about 40%
Target sequence (Q9Y4P1 whole entry, looked up): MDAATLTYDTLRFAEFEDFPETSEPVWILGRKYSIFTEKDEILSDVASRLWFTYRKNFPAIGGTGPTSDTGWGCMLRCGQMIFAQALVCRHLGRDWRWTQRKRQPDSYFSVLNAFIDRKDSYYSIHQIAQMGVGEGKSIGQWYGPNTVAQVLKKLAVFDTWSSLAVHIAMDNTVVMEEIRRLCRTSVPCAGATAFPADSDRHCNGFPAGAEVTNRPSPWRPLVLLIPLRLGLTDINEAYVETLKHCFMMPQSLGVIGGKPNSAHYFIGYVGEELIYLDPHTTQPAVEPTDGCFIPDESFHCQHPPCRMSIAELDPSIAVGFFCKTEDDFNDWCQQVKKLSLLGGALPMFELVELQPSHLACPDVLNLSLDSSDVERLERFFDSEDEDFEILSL
CR mimetic SO = reduction of superoxide in aged yeast, primary screen, HTS; hit rate 0.18% among 330,000; superoxide response (% of plate mean), % at 10 µM; S. cerevisiae aged cells, superoxide DHE fluorescence; hits give low values;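 active = superoxide response under a set limit, about three screen SD below normal, cut at about 65% in these data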;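 also: yeast aged for seven days with compound at 30 °C before DHE staining; 100% = average MFI of all compound-treated wells on the plate with controls excluded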
GRK2 aptamer HTS = compounds blocking aptamer binding on GRK2 – biochemical, human GRK2, bead flow cytometry, HTS, primary screen. inhibition of aptamer binding, % at 10 µM. Beta-adrenergic receptor kinase 1 (Homo sapiens), P25098. FAM-aptamer displacement from GRK2. hit rate 0.59% among 330,000;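 active = inhibition of aptamer binding above 40%, roughly 3 SD of noise, on plates passing a quality check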;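 also: median bead fluorescence of bound FAM aptamer so fluorescent compounds give negative values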
Cmpd fluor yeast = flagged as fluorescent in efflux inhibitor counter-screen; hit rate 4% among 1,700; fluorescence ratio to DMSO, % at 10 µM; shares compounds with Efflux pump inh; S. cerevisiae AD/pABC3, compound fluorescence, flow cytometry;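 active = fluorescence ratio to DMSO above its plate's cutoff, the plate mean ratio plus 5 SD, cut at about 210% in these data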;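 also: unstained yeast with no Nile Red so the signal is compound autofluorescence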
CaMdr1 efflux inh = inhibitors of Candida albicans Mdr1 efflux, confirmation, flow cytometry, singleplex, Cherry Pick1 set; shares compounds with Efflux pump inh; S. cerevisiae AD/CaMDR1, Nile Red efflux; inhibition, % at 10 µM; hit rate 1% among 1,700; AID 588518, 2011; in the data active = inhibition above about 26%;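 also: 0% = DMSO vehicle and 100% = reference inhibitor; higher means more Nile Red retained so more efflux inhibition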
CaCdr2 efflux inh = inhibitors of Candida albicans Cdr2 efflux pump, confirmation, S. cerevisiae AD/CaCDR2, flow cytometry, cherry pick 1, singleplex; Nile Red retention ratio vs DMSO, % at 10 µM; shares compounds with Efflux pump inh; hit rate 4% among 1,700; Nile Red retention; in the data active = Nile Red retention ratio vs DMSO above about 190%;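 also: higher ratio means more blocking of Cdr2 efflux of the dye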
Cdr1 pump inh = inhibitors of Candida albicans Cdr1 efflux pump, confirmation, S. cerevisiae AD/CaCDR1, flow cytometry, cherry pick 1, singleplex; shares compounds with Efflux pump inh; Nile Red efflux; inhibition, % at 10 µM; hit rate 1% among 1,700;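 active = inhibition above the screen-wide mean plus twice its standard deviation, cut at about 32% in these data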
The depositor's hits bear a star; / = no result given; + = active, no number. This is a sample that favours compounds with a hit; in the whole collection about 1.6% have one here.

SMILES	Efflux pump inh	ATG4B inhibitor	CR mimetic SO	GRK2 aptamer HTS	Cmpd fluor yeast	CaMdr1 efflux inh	CaCdr2 efflux inh	Cdr1 pump inh
Cc1ccc(NC(=O)C2SC(=Nc3ccccc3)C(C(=O)Nc3ccc(Cl)cc3)=C2N)cc1 (configuration not stated)	/	-4.6	/	/	/	/	/	/
CC1CCc2c(sc3nc(C(C)(C)C)nc(N4CCN(C(=O)CCl)CC4)c23)C1 (configuration not stated)	0.6*	5.2	95.3	0.0	111.2	-0.1	120.6	0.0
COCCCNC(=S)N1CCN(c2nc3ccccc3s2)CC1	0.0	-10.0	110.0	0.0	/	/	/	/
O=C1OC(c2cccs2)=N/C1=C/c1ccc(-c2cccc(C(=O)O)c2)o1	/	9.3	/	/	/	/	/	/
O=S(=O)(c1ccc(Cl)c(C(F)(F)F)c1)N1CCN(CC(O)COc2ccccc2F)CC1 (configuration not stated)	0.1	-8.2	97.8	0.0	/	/	/	/
COC(=O)[C@H](CCSC)NC(=O)NCc1ccccn1	0.8*	4.5	108.2	0.0	104.6	0.1	112.2	-0.1
Cc1ccc(S(=O)(=O)Nc2ccc(O)c(Sc3ncn[nH]3)c2)cc1	2.0*	-0.6	119.7	4.0	105.0	-0.4	95.1	0.1
Cc1ccc(S(=O)(=O)c2nc(Nc3ccccc3N3CCOCC3)sc2Cl)cc1	7.5*	-2.9	124.0	0.0	99.7	-0.1	98.7	0.1
C[C@H](CO)N1C[C@H](C)[C@@H](CN(C)C(=O)Nc2ccc3c(c2)OCO3)Oc2ccc(NC(=O)NC3CCCCC3)cc2C1=O	0.0	-9.8	77.5	3.0	/	/	/	/
COc1ccc(NC(=O)Nc2cccc3c2O[C@H](CN(C)C(=O)Nc2ccc(OC)cc2)[C@@H](C)CN([C@H](C)CO)C3=O)cc1	-0.2	-9.6	92.6	0.0	101.1	-0.1	116.5	-0.1
CCC(CC)C(=O)c1c[nH]c(C(=O)OC)c1	-0.1	2.7	114.6	3.0	/	/	/	/
CC(=O)N1CCN(c2ccc(NC(=S)NC(=O)c3ccccc3)cc2)CC1	5.8*	-11.5	96.2	4.0	109.5	0.0	99.7	-0.1
CC(=O)OCCC(NS(=O)(=O)OCC(Cl)(Cl)Cl)c1ccccc1 (configuration not stated)	0.7*	2.4	99.4	4.0	111.1	-0.1	106.0	0.0
COc1ccc(CN(C)C(=O)c2cccc(S(=O)(=O)N3CCN(c4ccccc4)CC3)c2)c(OC)c1OC	0.0	-5.5	113.5	0.0	/	/	/	/
O=c1oc2ccccc2c(N2CCCCC2)c1[N+](=O)[O-]	1.2*	-3.7	80.9	0.0	99.8	-0.2	97.7	-0.1
N#Cc1ccccc1NC(=O)CSc1n[nH]c(=O)n1C1CC1	-0.2	6.5	102.0	3.0	/	/	/	/
CCOC(=O)c1cnc(SC)nc1Oc1cccc(NC(=O)c2ccc(Cl)cc2)c1	1.5*	-5.2	108.0	0.0	104.6	0.1	116.4	0.6
O=C(c1cc(-c2ccccc2Cl)nc2ccc(Br)cc12)N1CCN(c2ccccn2)CC1	5.3*	9.5	104.7	0.0	91.0	-0.3	92.0	0.0
COc1ccc2cc3c(N)nn(C(=O)Cc4ccccc4OC)c3nc2c1	-0.2	-5.2	96.2	4.0	/	/	/	/
CCN(CC)c1ccc(/C=C/c2ccc3ccc(OC)cc3[n+]2CC)cc1	15.8*	13.8	108.7	22.0	+	11.5	155.4	8.7
COc1cc2c(cc1OC)C(C)N(S(=O)(=O)c1cccs1)CC2 (configuration not stated)	0.0	-9.6	91.9	1.0	/	/	/	/
COc1cc2c(cc1NC(=O)CSc1nnc(Cc3cccs3)n1Cc1ccco1)oc1ccccc12	0.3	17.5	97.5	0.0	90.8	-0.1	93.2	0.1
CCc1cc(C(=O)Nc2ncccc2O)sc1C	0.1	-1.5	97.1	2.0	/	/	/	/
CC[n+]1c(/C=C/c2ccc(OC)c(OC)c2)ccc2ccccc21	0.7*	-3.1	105.8	1.0	177.3	0.4	107.2	0.2
COC(=O)CSc1ccc(S(=O)(=O)N2CCCCCC2)cc1[N+](=O)[O-]	-0.2	-5.5	116.2	0.0	/	/	/	/
SMILES	Efflux pump inh	ATG4B inhibitor	CR mimetic SO	GRK2 aptamer HTS	Cmpd fluor yeast	CaMdr1 efflux inh	CaCdr2 efflux inh	Cdr1 pump inh
CC1CCc2c(sc3nc(CN4CCOCC4)nc(N4CCc5ccccc5C4)c23)C1 (configuration not stated)	20.3*	15.2	100.3	0.0	90.7	0.0	116.0	-0.1
Cc1ccc(S(=O)(=O)NCC(=O)OCc2csc(-c3ccccc3)n2)cc1	1.0	14.9	89.3	0.0	/	/	/	/
Cc1ccc2nc(/C(C#N)=C\c3ccc(N4CCOCC4)o3)[nH]c2c1	0.5*	-30.0	105.3	0.0	128.2	0.3	131.4	-0.1
COC(=O)c1ccc(CNC(=O)COC(=O)CCC2CCCC2)cc1	16.6*	5.8	110.3	0.0	114.6	-0.1	114.4	0.2
O=C(COC(=O)c1ccccc1Br)NCCN1C(=O)CSC1=O	1.1*	-6.3	108.2	12.0	98.6	-0.4	93.0	0.2
NC(=O)C1CCN(C(=O)COc2ccc3ccccc3c2Br)CC1	0.0	-0.1	79.3	0.0	/	/	/	/
Cc1c(C(=O)O)sc2nc(-c3cccs3)cc(C(F)(F)F)c12	-0.4	9.0	102.1	1.0	/	/	/	/
Brc1csc(C=Nc2ccc3c(c2)OCCOCCOCCOCCO3)c1	1.1	-0.4	106.9	0.0	/	/	/	/
CC(C)CC(C(=O)OCC(=O)Nc1cccc(Cl)c1)N1C(=O)C2CC=CCC2C1=O (configuration not stated)	2.7*	-8.3	107.5	0.0	102.2	0.1	114.4	-0.1
Cc1ccc(S(=O)(=O)N2CCN(C(=O)COC(=O)CNC(=O)c3ccc(Cl)cc3Cl)CC2)c(C)c1	/	-10.0	/	/	/	/	/	/
O=C(O)c1ccccc1C(=O)NCc1c(Cl)cccc1Sc1ccc(Cl)cc1	0.0	15.5	106.6	2.0	/	/	/	/
O=C(CSc1nnc(-c2ccncc2)n1Cc1ccco1)Nc1cccc(O)c1	0.3	1.3	93.2	2.0	/	/	/	/
N#C/C(=C/c1ccccc1[N+](=O)[O-])c1nc(C2CC2)cs1	0.6	34.3	102.2	6.0	/	/	/	/
CCN(CC(=O)Nc1c(F)cccc1F)C(=O)CCCNC(=O)c1ccc(Cl)cc1	-0.1	8.3	102.5	3.0	/	/	/	/
